A short description of the experiment: MRP-overexpressing cell chemosensitization – dose response (AID 741). The following applies: MRP-overexpressing cells, viability with/without cytotoxic drug; slope difference: measured here: slope difference tox minus reversal, stronger effect = higher value; toxicity enhancement factor: stronger effect = higher value; viability: measured here: viability series, compound alone, at 10 µM, stronger effect = lower value.

Results filed as inconclusive are left out. The source made the active and inactive calls. Rule as the data show it: active = toxicity enhancement factor above about 0.054; inconclusive = between about 0.00067 and that limit; inactive = weaker than that.

With `CN1C(C(=O)Nc2ccccn2)=C(O)c2sccc2S1(=O)=O`, the slope difference was -0.669, the toxicity enhancement factor is -0.0064 (inactive) and the viability is 103%.

On to `Cc1ccc(CN(C(=O)c2ccco2)C(C(=O)NC2CCCC2)c2ccc(N3CCOCC3)cc2)cc1` (stereo unspecified), for which the slope difference stood at 2.19, the toxicity enhancement factor was 0.0523 (active) and the viability was found to be 72.9%.

As for `CCCc1cc(Nc2c(C)n(C)n(-c3ccccc3)c2=O)n2c(nc3ccccc32)c1C#N`, the slope difference came to 4.27, the toxicity enhancement factor is 0.0896 (active) and the viability came out at 97.6%.

Take `Cc1oncc1C(=O)Nc1ccc(C(F)(F)F)cc1`: the slope difference was -0.34, the toxicity enhancement factor is -0.0035 (inactive) and the viability turned out to be 96.5%.

For `Cc1nn(C)c(C)c1NC(=O)CSc1nc(C2CC2)nc2c1cnn2-c1ccccc1`, the slope difference is -1.07, the toxicity enhancement factor is -0.0298 (inactive) and the viability worked out at 27.3%.

Consider `CCCN1C2=C(C(=O)CC(C)(C)C2)C(c2ccc(F)cc2)C2=C1c1ccccc1C2=O` (stereo unspecified), for which the slope difference is 3.28, the toxicity enhancement factor was 0.126 (active) and the viability was determined as 64.6%.

Take `Cc1ccc(Cn2c(N3CCCCCC3)nc3c2c(=O)[nH]c(=O)n3C)cc1`: the slope difference was -0.91, the toxicity enhancement factor was -0.0097 (inactive) and the viability amounted to 88.2%.

With `CCCNc1nc2c(c(=O)n(C)c(=O)n2C)n1Cc1ccc(F)cc1`, the slope difference was -0.107, the toxicity enhancement factor was -0.0012 (inactive) and the viability worked out at 92.8%.

In the case of `Cc1ccc(N2C(N)=C(C#N)C(c3cccnc3)C3=C2CCCC3=O)cc1` (stereo unspecified), the slope difference stood at 2.44, the toxicity enhancement factor is 0.0726 (active) and the viability worked out at 62.7%.

As for `O=C(O)c1ccccc1O`, the slope difference was -0.779, the toxicity enhancement factor is -0.0072 (inactive) and the viability turned out to be 100%.

With `COc1ccc2cc(C(c3nnnn3C(C)(C)C)N3CCc4ccccc4C3)c(=O)[nH]c2c1` (stereo unspecified), the slope difference was -0.322, the toxicity enhancement factor was -0.0045 (inactive) and the viability amounted to 76.3%.

Take `Clc1cnc(N/N=C/c2cccs2)c(Cl)c1`: the slope difference was -0.68, the toxicity enhancement factor is -0.0069 (inactive) and the viability is 96.8%.

Broadly, the viability is a read-out of living cells in per cent, often relative to untreated cells.

Source of the values: PubChem BioAssay AID741 (SRMLSC, 2007).
